Compounds without any hit were thinned out: in the full panel of roughly 79,000, 15% have a hit. Unmarked numbers belong to inactive results. Calls of active or inactive are those of the source. No stated cut-off is given here; in the data, active means growth inhibition above about 70%; inactive means the rest.
Experiment: NCI Yeast Anticancer Drug Screen. Data for the rad18 strain (AID 177)
Settings: S. cerevisiae rad18 mutant growth inhibition, stronger effect = higher value
Protocol: Growth inhibition of yeast strains with defined genetic alterations is measured as a screen for potential anti-cancer activity. Selected strains with alterations in DNA damage repair or cell cycle control were exposed to compounds and growth inhibition was measured relative to vehicle treated controls. The strain used in this assay is rad18

SMILES | growth inhibition (at 1.2 µM) [%] | growth inhibition (at 3.7 µM) | growth inhibition (at 11.0 µM) | growth inhibition (at 33.0 µM) | growth inhibition (at 100.0 µM)
Cc1nc2c(Br)cc(Br)cc2c(=O)n1-c1ccccc1NC1OCC(O)C(O)C1O (stereo not given) | 42 | 41% | 41% | 62% | 97% (active)
O=c1ssc(=Nc2ccccc2)n1-c1ccccc1 | 4 | 3% | -1% | 13% | 47%
O=C1OC(C2=CC(=O)c3ccccc3C2=O)C(Cl)=C1Cl (stereo not given) | 31 | 79% (active) | 92% (active) | 95% (active) | 94% (active)
Cc1cccc(C(C)(C)C)c1NC(=O)C(C#N)C1=C(Cl)C(=O)c2ccccc2C1=O (stereo not given) | -6 | 34% | 59% | 98% (active) | 97% (active)
Cc1nc(-c2cc3cc([N+](=O)[O-])ccc3oc2=O)cs1 | 1 | 2% | 7% | 34% | 94% (active)
Nc1ccn(C2OC(COP(=O)(O)O)C(O)C2O)c(=O)n1 (stereo not given) | -1 | -4% | -8% | -15% | -22%
O=C(O)CCCC1CCCc2c1ccc1ccccc21 (stereo not given) | -2 | -2% | 2% | 58% | 98% (active)
Oc1[nH]c2ccccc2c1N=NC(=S)N1CCCCC1 | 5 | 9% | 24% | 89% (active) | 97% (active)
